PMC5540273 (PLoS ONE, 2017)

Key:
Settings in all cases: concentration: 1 μM,replicates: in singlicate; n = 1
[1] = test system: TNNI3K
[2] = test system: T1, TRKA
T1 construct: gene NTRK1

[3] = test system: TRKB
[4] = test system: T2, TRKC
T2 construct: gene NTRK3

[5] = test system: TRPM6
[6] = test system: TSSK1B
[7] = test system: TSSK3
[8] = test system: TTK
[9] = test system: TXK
[10] = test system: TYK2(JH1domain-catalytic)
[11] = test system: TYK2(JH2domain-pseudokinase)
[12] = test system: TYRO3
[13] = test system: ULK1
[14] = test system: ULK2
[15] = test system: ULK3
[16] = test system: T3, VEGFR2
T3 construct: gene KDR

[17] = test system: T4, VPS34
T4 construct: gene PIK3C3

[18] = test system: VRK2
[19] = test system: WEE1
[20] = test system: WEE2
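Also: KINOMEscan kinase panel screen.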

| Structure (SMILES) | %Inh [1] [%] | %Inh [2] [%] | %Inh [3] [%] | %Inh [4] [%] | %Inh [5] [%] | %Inh [6] [%] | %Inh [7] [%] | %Inh [8] [%] | %Inh [9] [%] | %Inh [10] [%] | %Inh [11] [%] | %Inh [12] [%] | %Inh [13] [%] | %Inh [14] [%] | %Inh [15] [%] | %Inh [16] [%] | %Inh [17] [%] | %Inh [18] [%] | %Inh [19] [%] | %Inh [20] [%] |
| --- | --- | --- | --- | --- | --- | --- | --- | --- | --- | --- | --- | --- | --- | --- | --- | --- | --- | --- | --- | --- |
| N#Cc1cccc(C(=O)NC2CCN(c3ccnc(Nc4ccc(F)cc4)n3)C2)c1 (centres unmarked) [GSK1379708] | 4 | 0 | 8 | 28 | 0 | 0 | 18 | 0 | 0 | 14 | 12 | 0 | 7 | 0 | 0 | 0 | 0 | 0 | 12 | 6 |
| Cc1ccc2c(-c3ccnc(Nc4ccc(C(F)(F)F)cc4)n3)cnn2n1 [GW819776] | 3 | 0 | 0 | 0 | 43 | 0 | 0 | 38 | 0 | 5 | 69 | 0 | 0 | 0 | 21 | 0 | 48 | 31 | 6 | 0 |
| CC(=O)Nc1ccc(-c2cc3ncnc(SCC(=O)O)c3s2)cc1 | 0 | 31 | 0 | 0 | 23 | 21 | 0 | 0 | 17 | 37 | 0 | 0 | 10 | 13 | 15 | 27 | 0 | 0 | 0 | 4 |
| C[C@@H]1CNc2c(sc3ccc4nc(-c5ccncc5)ccc4c23)C(=O)N1 | 0 | 0 | 0 | 0 | 0 | 33 | 2 | 16 | 0 | 46 | 59 | 0 | 26 | 27 | 0 | 13 | 0 | 0 | 0 | 0 |
| Nc1nccc(-c2ccc3c(N)n[nH]c3c2)n1 [GSK1034945] | 13 | 0 | 0 | 0 | 26 | 0 | 27 | 0 | 0 | 34 | 52 | 0 | 41 | 13 | 4 | 0 | 0 | 0 | 35 | 0 |
| Cn1ccc2ncnc(Oc3ccc(NC(=O)Nc4cnn(C(C)(C)C)c4)c(Cl)c3)c21 | 54 | 39 | 56 | 82 | 0 | 0 | 7 | 4 | 0 | 0 | 3 | 0 | 0 | 7 | 0 | 99.1 | 16 | 0 | 0 | 5 |
| CC(C(=O)NC1CCN(c2ccnc(Nc3ccc(F)cc3)n2)C1)c1ccc(Cl)cc1 (centres unmarked) [GSK1379713] | 0 | 33 | 11 | 0 | 0 | 0 | 5 | 11 | 0 | 9 | 0 | 0 | 7 | 0 | 2 | 3 | 4 | 0 | 6 | 13 |
| COc1cc2c(Nc3ccc(NC(=O)c4ccccc4)cc3)ncnc2cc1OCCCN1CCOCC1 [GSK301329] | 9 | 84 | 0 | 0 | 23 | 0 | 16 | 50 | 4 | 2 | 0 | 13 | 7 | 0 | 13 | 6 | 2 | 0 | 19 | 9 |
| CC(C)S(=O)(=O)N1CCN(Cc2ccc3c(c2)nc(NC(=O)c2ccsc2)n3C[C@H](O)c2ccccc2)CC1 [GW635815] | 8 | 100 | 94.2 | 95.5 | 18 | 5 | 16 | 29 | 0 | 66 | 8 | 31 | 82 | 60 | 92.1 | 3 | 18 | 11 | 29 | 6 |
| CN1CCN(CCCNc2nccc(-c3c(-c4ccc(F)cc4)nn4cc(C(N)=O)ccc34)n2)CC1 [GW622475] | 3 | 43 | 10 | 6 | 23 | 18 | 24 | 8 | 47 | 0 | 40 | 0 | 8 | 0 | 0 | 9 | 19 | 0 | 2 | 0 |
